As a reminder, the AC50 is the concentration at which the activity in the assay is half-maximal.

Holding throughout (settings): mRNA level, 48 h; actives raise or lower the signal
Read-out in assay [1]: Insulin Like Growth Factor 1 (IGF1), IGF1 (gene 3479)
Briefly: LTEA_HepaRG_IGF1: Life Technologies and Expression Analysis (LTEA) Assay for Insulin Like Growth Factor 1 (IGF1) using HepaRG (AID 2283506). An outline of the steps: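 Endpoint: IGF1 mRNA change by qRT-PCR, housekeeping-normalized, fitted bidirectionally relative to 0.5% DMSO vehicle. Human HepaRG cells were treated 48 h in serum-free induction medium, eight half-log concentrations topping at 100 uM.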

Read-out in assay [2]: Intercellular Adhesion Molecule 1 (ICAM1), ICAM1 (gene 3383)
Kind of assay: LTEA_HepaRG_ICAM1: Life Technologies and Expression Analysis (LTEA) Assay for Intercellular Adhesion Molecule 1 (ICAM1) using HepaRG (AID 2283507). In a few lines:
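Readout is qRT-PCR mRNA level, normalized to three housekeeping genes and fitted bidirectionally against 0.5% DMSO vehicle. Human HepaRG cultures received compound for 48 h, top concentration 100 uM with half-log dilutions.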

Read-out in assay [3]: Insulin-like growth factor-binding protein 1 (IGFBP1), IGFBP1 (gene 3484)
Kind of assay: LTEA_HepaRG_IGFBP1: Life Technologies and Expression Analysis (LTEA) Assay for Insulin-like growth factor-binding protein 1 (IGFBP1) using HepaRG (AID 2283508). An outline of the steps:
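Thawed HepaRG cells are plated for 48 h, switched to serum-free induction medium, then dosed in duplicate for another 48 h (100 uM top, half-log steps). Lysates in RLT go to qRT-PCR, and gain or loss of signal is fitted relative to vehicle.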

Read-out in assay [4]: Interleukin 6 (IL6), IL6 (gene 3569)
Kind of assay: LTEA_HepaRG_IL6: Life Technologies and Expression Analysis (LTEA) Assay for Interleukin 6 (IL6) using HepaRG (AID 2283509). In a few lines: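 Changes in IL6 mRNA, up or down relative to 0.5% DMSO controls, were derived from concentration-response curves in human HepaRG cells treated for 48 h at up to 100 uM, with ACTB, GAPDH and POLR2A as normalizers.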

Read-out in assay [5]: Interleukin 6 Receptor (IL6R), IL6R (gene 3570)
Kind of assay: LTEA_HepaRG_IL6R: Life Technologies and Expression Analysis (LTEA) Assay for Interleukin 6 Receptor (IL6R) using HepaRG (AID 2283510). In a few lines:
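In this HepaRG screen, test chemicals act on cells for 48 h at up to 100 uM (eight half-log points, duplicate wells). IL6R expression is quantified by qRT-PCR after normalization to ACTB, GAPDH and POLR2A, with DMSO as baseline.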

Read-out in assay [6]: Potassium channel subfamily K member 1 (KCNK1), KCNK1 (gene 3775)
Kind of assay: LTEA_HepaRG_KCNK1: Life Technologies and Expression Analysis (LTEA) Assay for Potassium channel subfamily K member 1 (KCNK1) using HepaRG (AID 2283511). An outline of the steps:
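Human HepaRG cultures receive test chemicals for 48 h in 0.5% DMSO, top concentration 100 uM with half-log dilutions. Induction or suppression of KCNK1 mRNA relative to DMSO is derived by bidirectional fitting of qRT-PCR data.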

Read-out in assay [7]: Keratin 19 (KRT19), KRT19 (gene 3880)
Briefly: LTEA_HepaRG_KRT19: Life Technologies and Expression Analysis (LTEA) Assay for Keratin 19 (KRT19) using HepaRG (AID 2283512). An outline of the steps: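 KRT19 transcript levels, measured by Fluidigm qRT-PCR against three housekeeping genes, are fitted for gain or loss of signal relative to DMSO. Human HepaRG cells receive test chemicals (top 100 uM, half-log steps, 0.5% DMSO) for 48 hours.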

Read-out in assay [8]: Lipase C (LIPC), LIPC (gene 3990)
Briefly: LTEA_HepaRG_LIPC: Life Technologies and Expression Analysis (LTEA) Assay for Lipase C (LIPC) using HepaRG (AID 2283514). An outline of the steps: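 In this multiplexed gene-expression screen, human HepaRG cultures received test chemicals for 48 h across eight concentrations with 100 uM highest, in duplicate. Values reflect LIPC mRNA induction or suppression versus DMSO vehicle, from normalized qRT-PCR.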

Read-out in assay [9]: Lipoprotein lipase (LPL), LPL (gene 4023)
Kind of assay: LTEA_HepaRG_LPL: Life Technologies and Expression Analysis (LTEA) Assay for Lipoprotein lipase (LPL) using HepaRG (AID 2283515). In a few lines:
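Concentration-response testing used half-log steps from 100 uM in 0.5% DMSO on human HepaRG cells, 48 h, duplicate wells. Phenobarbital 1 mM served as induction control; LPL mRNA was normalized to ACTB, GAPDH, POLR2A.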

Read-out in assay [10]: MicroRNA 122 (MIR122), gene 406906
Briefly: LTEA_HepaRG_MIR122: Life Technologies and Expression Analysis (LTEA) Assay for MicroRNA 122 (MIR122) using HepaRG (AID 2283516). Also: the transcript read is the microRNA miR-122. In a few lines:
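Changes in transcript abundance, up or down relative to 0.5% DMSO vehicle, were scored after 48 h chemical treatment of HepaRG cells (maximum 100 uM). Quantification used TaqMan qRT-PCR normalized to housekeeping genes.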

Read-out in assay [11]: matrix metalloproteinase-10 (MMP10), MMP10 (gene 4319)
Kind of assay: LTEA_HepaRG_MMP10: Life Technologies and Expression Analysis (LTEA) Assay for matrix metalloproteinase-10 (MMP10) using HepaRG (AID 2283517). An outline of the steps: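 In differentiated HepaRG cultures kept in 0.5% DMSO, test chemicals act for 48 h over an eight-point range with a top dose of 100 uM. Expression is then quantified by TaqMan RT-PCR against ACTB, GAPDH and POLR2A.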

Read-out in another assay: MYC, MYC (gene 4609)
Kind of assay: LTEA_HepaRG_MYC: Life Technologies and Expression Analysis (LTEA) Assay for MYC using HepaRG (AID 2283518). An outline of the steps: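 HepaRG, ~100,000 cells/well, collagen I; 48 h plating; serum-free induction medium; 48 h dosing, duplicate, 100 uM top, half-log, 0.5% DMSO; total RNA → qRT-PCR MYC; gain/loss fit vs DMSO.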

Read-out in assay [12]: matrix metalloproteinase-3 (MMP3), MMP3 (gene 4314)
Kind of assay: LTEA_HepaRG_MMP3: Life Technologies and Expression Analysis (LTEA) Assay for matrix metalloproteinase-3 (MMP3) using HepaRG (AID 2283519). In a few lines:
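Human liver HepaRG cultures received chemicals (top concentration 100 uM, 0.5% DMSO) for 48 h in duplicate. MMP3 mRNA induction or loss was then assessed via TaqMan qRT-PCR with housekeeping-gene normalisation.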

Read-out in assay [13]: Paternally Expressed 10 (PEG10), PEG10 (gene 23089)
Kind of assay: LTEA_HepaRG_PEG10: Life Technologies and Expression Analysis (LTEA) Assay for Paternally Expressed 10 (PEG10) using HepaRG (AID 2283520).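 As to AC50: PEG10 transcript by qRT-PCR normalised to ACTB GAPDH and POLR2A.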 An outline of the steps:
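After 48 h exposure of differentiated HepaRG cells (0.5% DMSO vehicle, eight concentrations up to 100 uM, duplicates), PEG10 mRNA was measured by TaqMan qRT-PCR. Values were normalised to endogenous control genes and analysed bidirectionally against vehicle.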

Read-out in assay [14]: Nuclear factor NF-kappa-B p105 subunit (Homo sapiens) (UniProt P19838)
Kind of assay: LTEA_HepaRG_NFKB1: Life Technologies and Expression Analysis (LTEA) Assay for Nuclear Factor Kappa B Subunit 1 (NFKB1) using HepaRG (AID 2283521).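 Also: differentiated human HepaRG liver cells in serum-free induction medium; TaqMan qRT-PCR transcript normalised to ACTB GAPDH and POLR2A housekeeping genes.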 In a few lines: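 HepaRG, 48 h exposure; 8-pt half-log series from 100 uM in 0.5% DMSO; duplicates. Readout: NFKB1 mRNA by qRT-PCR (Fluidigm arrays), housekeeping-normalized. Gain/loss fit vs DMSO baseline.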

Read-out in assay [15]: Protein phosphatase 2A (PPP2R4), PTPA (gene 5524)
Kind of assay: LTEA_HepaRG_PPP2R4: Life Technologies and Expression Analysis (LTEA) Assay for Protein phosphatase 2A (PPP2R4) using HepaRG (AID 2283522). In a few lines: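 Using HepaRG cultures maintained in 0.5% DMSO, chemicals are tested 48 h at up to 100 uM in duplicate. Induction or suppression of PPP2R4 mRNA, measured by qRT-PCR, is fitted bidirectionally against the vehicle baseline.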

Read-out in assay [16]: Phosphatase and tensin (PTEN), PTEN (gene 5728)
Kind of assay: LTEA_HepaRG_PTEN: Life Technologies and Expression Analysis (LTEA) Assay for Phosphatase and tensin (PTEN) using HepaRG (AID 2283523). In a few lines: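 Expression of PTEN is quantified in the human liver line HepaRG following two days of dosing (top concentration 100 uM, half-log dilutions, 0.5% DMSO). Values derive from bidirectional curve fitting relative to DMSO controls.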

Read-out in assay [17]: solute carrier (SLC22A1), SLC22A1 (gene 6580)
Briefly: LTEA_HepaRG_SLC22A1: Life Technologies and Expression Analysis (LTEA) Assay for solute carrier (SLC22A1) using HepaRG (AID 2283524).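 As to AC50: differentiated human HepaRG liver cells in serum-free induction medium; TaqMan qRT-PCR normalized to ACTB GAPDH and POLR2A housekeeping genes.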 In a few lines: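 Transcript induction or suppression of SLC22A1 in human HepaRG cultures is scored after 48 h chemical treatment, with DMSO (0.5%) as baseline for bidirectional fitting. Concentrations span eight half-log points topping at 100 uM.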

Read-out in assay [18]: Pyruvate Dehydrogenase Kinase 4 (PDK4), PDK4 (gene 5166)
Kind of assay: LTEA_HepaRG_PDK4: Life Technologies and Expression Analysis (LTEA) Assay for Pyruvate Dehydrogenase Kinase 4 (PDK4) using HepaRG (AID 2283525). An outline of the steps: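 Eight-point, half-log concentration series (max 100 uM, 0.5% DMSO) applied to differentiated HepaRG cells for 48 h in duplicate. Endpoint: PDK4 mRNA induction or repression by qRT-PCR against DMSO baseline.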

Read-out in assay [19]: JUN Transcription Factor, JUN (gene 3725)
Briefly: LTEA_HepaRG_JUN: Life Technologies and Expression Analysis (LTEA) Assay for JUN Transcription Factor using HepaRG (AID 2283513). In a few lines:
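Gene-expression endpoint: JUN mRNA (qRT-PCR, normalized to three reference genes) in HepaRG cultures treated 48 h with chemicals, duplicate wells, 100 uM maximum with half-log dilutions; bidirectional fitting relative to 0.5% DMSO.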

Molecules are shown by their SMILES. Calls of active or inactive are those of the source. The calls were made as follows: active = hit-call score of the fitted dose curve at least 0.9, where 1 is the maximum; inactive = score below 0.9.

Sequence of Nuclear factor NF-kappa-B p105 subunit (Homo sapiens) (P19838 whole entry, looked up): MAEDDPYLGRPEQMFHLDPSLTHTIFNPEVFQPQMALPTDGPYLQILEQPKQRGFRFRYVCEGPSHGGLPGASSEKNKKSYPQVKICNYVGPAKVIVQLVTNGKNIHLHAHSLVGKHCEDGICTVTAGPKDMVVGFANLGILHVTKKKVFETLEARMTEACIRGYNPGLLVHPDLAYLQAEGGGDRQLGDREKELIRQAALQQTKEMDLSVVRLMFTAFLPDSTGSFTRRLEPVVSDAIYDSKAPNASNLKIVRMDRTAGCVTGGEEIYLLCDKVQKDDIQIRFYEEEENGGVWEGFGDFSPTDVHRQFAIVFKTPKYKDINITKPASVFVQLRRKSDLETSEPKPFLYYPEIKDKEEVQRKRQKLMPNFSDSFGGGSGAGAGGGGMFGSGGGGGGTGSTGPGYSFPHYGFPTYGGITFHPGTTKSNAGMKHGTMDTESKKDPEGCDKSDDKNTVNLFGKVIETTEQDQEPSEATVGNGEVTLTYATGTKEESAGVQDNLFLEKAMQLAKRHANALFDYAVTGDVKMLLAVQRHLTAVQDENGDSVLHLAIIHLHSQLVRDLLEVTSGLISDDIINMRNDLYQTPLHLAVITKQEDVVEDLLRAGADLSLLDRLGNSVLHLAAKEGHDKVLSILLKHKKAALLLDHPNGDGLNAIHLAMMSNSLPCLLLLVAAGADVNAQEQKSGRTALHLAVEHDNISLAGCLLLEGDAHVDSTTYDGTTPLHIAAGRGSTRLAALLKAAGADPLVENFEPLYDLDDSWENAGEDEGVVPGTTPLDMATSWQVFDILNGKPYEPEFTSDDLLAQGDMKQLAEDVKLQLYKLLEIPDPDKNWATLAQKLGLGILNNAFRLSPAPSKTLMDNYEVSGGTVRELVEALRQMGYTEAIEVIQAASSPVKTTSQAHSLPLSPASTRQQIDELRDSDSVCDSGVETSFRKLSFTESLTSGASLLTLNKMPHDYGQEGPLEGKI

Take `O=C(NS(=O)(=O)/C=C/c1ccccc1)c1ccc(F)cc1Cl`: the AC50 in [1] was 8.33 µM (active); in assay [13] it was 21.3 µM (active); in [18] it was 26.4 µM (active). Moreover, the call in [2], in assay [3], in [4], in assay [5], in assay [6] and in assay [7] was inactive. The outcome in assay [8] was “inactive”; in [9] it was “inactive”; in assay [10], “inactive”; in assay [11], “inactive”; with MYC, MYC (gene 4609), “inactive”; in assay [12] it was “inactive”. For the same molecule, the molecule was called inactive in assay [14], in assay [15], in assay [16] and in assay [17].
Take `CC(C)c1cccc(C(C)C)c1N1C(=O)c2ccc(O)cc2C1=O`: the molecule was classed as inactive in assay [1], in [2], in assay [3], in [4], in assay [5] and in [6]. For the same molecule, the molecule was called inactive in [19], in assay [14], in assay [15], in assay [16] and in assay [18]. In addition, the AC50 in assay [7] is 88.7 µM (active); in assay [8], 82.8 µM (active); in [9] it was 83.4 µM (active); in assay [10] it was 93.6 µM (active); in [11], 89.9 µM (active); with MYC, MYC (gene 4609), 50 µM (active). Besides, the AC50 in [12] was 93.4 µM (active); in assay [13], 76.8 µM (active); in assay [17] it was 91.4 µM (active).
Take `CC1=CC(=O)CC(C)(C)C1`: the molecule was classed as inactive in assay [1], in assay [2], in [3], in assay [4], in assay [5] and in assay [6]. For the same molecule, the call in assay [7], in assay [19], in assay [8], in [9], in [10] and in assay [11] was inactive. Also, the outcome with MYC, MYC (gene 4609) was “inactive”; in [12], “inactive”; in [13], “inactive”; in [15] it was “inactive”; in assay [16], “inactive”; in [17], “inactive”.
